SARS PLpro yeast = qHTS of Yeast-based Assay for SARS-CoV PLP. S. cerevisiae expressing SARS-CoV PLpro, growth rescue. Potency, µM (doses to about 32.9 µM), for inactives: at the top dose activity, positive = growth rescue, usual class: activators. hit rate 0.19% among 330,000. AID 485353, 2010; note: 0% is about no effect; nearly all actives have a fitted effect of over 55% in size
Pf growth 48h = Primary qHTS for delayed death inhibitors of the malarial parasite plastid, 48 hour incubation. P. falciparum luciferase growth in erythrocytes, 48 h. Potency, µM (titrated, usually from 28.7 µM), for the others: top-dose activity change, negative = inhibition, hits mostly inhibitors. hit rate 5.9% among 310,000; active = well fitted inhibition curve with a large enough effect; inconclusive = small, poorly fitted or top-dose-only effect, or another doubt; inactive = no such curve, though single readings can be large or run the other way; note: % is set by controls: 0 for no effect and ±100 for the full control effect
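Luciferase-expressing parasites in RBCs, 2% Hct / 0.1% parasitemia final; RPMI 1640 + 0.5% Albumax; 37 C, 5% CO2, one generation; luminescence read-out, lower signal = inhibition.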
Pf growth 96h = Primary qHTS for delayed death inhibitors of the malarial parasite plastid, 96 hour incubation; P. falciparum luciferase reporter growth, 96 h; Potency, µM (top dose mostly 28.7 µM), inactives show top-dose activity change, negative = inhibition, most hits filed as inhibitors; hit rate 6.9% among 320,000; active = well fitted inhibition curve with a large enough effect; inconclusive = small, poorly fitted or top-dose-only effect, or another doubt; inactive = no such curve, though single readings can be large or run the other way; note: % is set by controls: 0 for no effect and ±100 for the full control effect
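Two-generation exposure (96 h) targets delayed-death phenotype. Reporter parasites carrying integrated firefly luciferase, in red cells at 2% hematocrit and 0.05% parasitemia final, kept at 37 C, 5% CO2; luminescence loss indicates inhibition.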
NS1 function inh = qHTS Assay for Inhibitors of Influenza NS1 Protein Function | Potency, µM (titrated, usually from 46.1 µM), without a hit: top-dose activity, positive = more growth | hit rate 0.4% among 270,000 | AID 2326, 2010; note: actives are rising curves; nearly all actives have a fitted effect of over 50% in size
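Compounds were scored for reversing the slow growth caused by influenza A NS1 in S. cerevisiae, measured by optical density at 600 nm. Assay medium contained 2% galactose at pH 6.0; NS1-free yeast of the same strain were the positive control.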
RE007 growth inh = qHTS Assay for Inhibitors of the HIV-1 protein Vpr | S. pombe RE007 Vpr strain, BacTiter-Glo ATP luminescence, 24 h | Potency, µM (titrated, usually from 92.2 µM), for the others: top-dose activity change, negative = less growth, hits mostly inhibitors | hit rate 0.21% among 360,000 | AID 651644, 2012; active = well fitted falling curve with a large enough effect; inconclusive = small, poorly fitted or top-dose-only effect; inactive = no such curve, though single readings can be large or run the other way; note: % is set by controls: 0 for no effect and ±100 for the full control effect; nearly all actives have a fitted effect of over 50% in size
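Fission yeast RE007 carrying one integrated HIV-1 vpr copy, seeded at OD 0.01 in PMG+AL medium with 23 nL pinned compound. Grown 24 h at 30 degrees; viability read by BacTiter-Glo luminescence after 5 min.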
An asterisk follows results filed as active; u = inconclusive; x = not tested or not shown; ! = not active in a repeat; [ ] = remark or other dose. The list is not random: actives were taken first. Their share in the collection is about 9.5%. Unless noted, calls come from the whole dose curve. Potency is the fitted concentration of half-maximal effect.

SMILES	SARS PLpro yeast	Pf growth 48h	Pf growth 96h	NS1 function inh	RE007 growth inh
C/C(Cl)=C/Cc1c(C)[nH]c2ccc(C)cc2c1=O	-21%	0.37µM*	12%	-42%	20%
CC1CCCCN1CC(O)COCCC12CC3CC(CC(C3)C1)C2 (stereo unspecified)	-5%	u	8.3µM*	x	-8%
Cc1c(Cl)cccc1NC(=O)CCN1C(=O)C2CC=CCC2C1=O (stereo unspecified)	-2%	13%	5.2µM*	11%	7%
COC(=O)C1=C(c2cccc(OC)c2OC)C[C@@H]2CC[C@H]1N2C(=O)NCc1ccc(F)cc1	x	x	x	x	-4%
O=C(NS(=O)(=O)Nc1ccccc1)C1=C(N2CCCC2)COC1=O	3%	x	x	x	-9%
COc1ccc(/C=C2\Sc3ccc(C(=O)NCCN4CCCCCC4)cc3N(C)C2=O)cc1	1%	3.3µM*	-4%	8%	-4%
Cc1ccccc1N(CC(=O)NCC1CCCO1)C(=O)CCC(=O)Nc1nccs1 (stereo unspecified)	3%	5%	0%	10%	12%
Cc1ccc(N(C(=O)CNC(=O)c2ccco2)C(C(=O)NC2CCCCC2)c2ccncc2)c(C)c1 (stereo unspecified)	0%	12µM*	-6%	-1%	-2%
NNC(=O)[C@H](Cc1ccccc1)NC(=O)Nc1ccc2c(c1)OCCO2	-1%	9.3µM*	u	7%	3%
CC(C)CC(=O)Nc1cccc(-c2csc(-c3ccccc3)n2)c1	-17%	u	6.6µM*	-10%	-4%
CCCCCC(=O)Nc1ccc(-c2nnc3n2CCCCC3)cc1	3%	u	u	-6%	19%
COC(=O)CCC(=O)c1oc2ccccc2c1NC(=O)CCCN1C(=O)c2ccccc2C1=O	3%	30%	9.3µM*	7%	0%
C/C(=N\NC(=O)c1ccco1)c1cc2ccccc2o1	-11%	80%	-26%	-18%	-22%
C[C@@H]1CN([C@@H](C)CO)C(=O)c2cc(NC(=O)C3CC3)ccc2O[C@@H]1CN(C)C(=O)NC1CCCCC1	6%	x	x	x	6%
CC(=O)Nc1ccc(S(=O)(=O)NCCC(=O)N2CCC(Cc3ccccc3)CC2)cc1	-3%	u	5.2µM*	x	6%
CC[N+](C)(CC)CCOC(=O)C1c2ccccc2Oc2ccccc21	-2%	10µM*!	10µM*!	x	-8%[18.4 µM]
CCOc1ccccc1OCCCC(=O)Nc1ccc(Cl)c(S(=O)(=O)N2CCOCC2)c1	4%	9.3µM*	7.4µM*	x	12%
CC(C)Oc1cccc(C(=O)C2CCCN(Cc3cccn3-c3cccnc3)C2)c1 (stereo unspecified)	12%	u	12µM*	2%	-10%
O=C(O)c1ccccc1N1C(=O)c2cccc3cccc(c23)C1=O	0%	15%	8.3µM*	12%	4%
CCOc1ccccc1CNn1cnnc1SCC(=O)NC(C)(C)C	x	x	x	x	4%
COc1ccc(OCCCc2c(C)n[nH]c2C)cc1	16%	x	9.3µM*	-34%	-17%
O=C(CSC1=NCCN1)Nc1ccccc1	x	x	x	1%	x
Cc1ccc(Cc2nnc3n(-c4cccc(C)c4)nc(C(=O)c4ccccc4)n3c2=O)cc1	1%	5.2µM*	3.7µM*	20%	-28%[3.69 µM]
CN(c1ccccc1)C1CCCCC1NS(=O)(=O)c1ccc(Cl)cc1 (stereo unspecified)	-85%	6.6µM*	u	-36%	-20%
CC(C)(C)c1ccc(C(=O)N2CCC(C(=O)NC3CCCCCC3)CC2)cc1	0%	-8%	-20%	11%	0%
SMILES	SARS PLpro yeast	Pf growth 48h	Pf growth 96h	NS1 function inh	RE007 growth inh
COc1ccc(C(=O)c2c(C)c3cc(C)ccc3n2CC(O)CN2CCOCC2)cc1 (stereo unspecified)	10%	u	12µM*	-42%	-5%
CC(C)C[C@@H](CN)NC(=O)c1nc[nH]c1C(=O)N[C@@H](CC(=O)O)C(=O)CNC[C@H](C)NC(=O)c1nc[nH]c1C(=O)N[C@@H](CC(=O)O)C(=O)O	x	x	x	x	0%
Cc1cc(C)n(S(=O)(=O)c2ccc(Cl)cc2)n1	2%	14%	u	0%	4%
Cn1cccc1-c1cc(C(=O)N/N=C/c2ccc(Cl)cc2)[nH]n1	-16%	-23%	492%	5%	-13%
Cc1c(O)c(CN2CCCC2)cc2c1oc(=O)c1ccccc12	1%	1.5µM*	6%	-20%	-16%
CC(=O)Nc1ccc(S(=O)(=O)NCCC(=O)N2CCN(C(c3ccccc3)c3ccccc3)CC2)cc1	-6%	12µM*	10µM*	x	-12%
COc1ccc(C(=O)COC(=O)c2sccc2C)cc1OC	3%	x	x	x	-3%
O=C(O)c1ccccc1SC1CC(=O)N(c2cccc3ccccc23)C1=O (stereo unspecified)	-21%	2.1µM*	60%	-129%	7.9µM*
CCOC(=O)[C@]12CCCC=C1N(CCC1=CCCCC1)C(=O)[C@H](CC(=O)NCC1CCCCC1)C2	x	x	x	x	5%
COc1ccc(-c2nc3c(Br)c(N)c(Br)cc3o2)cc1	4%	2.3µM*	u	4%	-9%
c1ccc(Cn2nnc3c(NCC4CCCO4)nc(C4CC4)nc32)cc1 (stereo unspecified)	3%	u	u	6%	0%
C=CCN(CC(O)c1cccc([N+](=O)[O-])c1)C(C)CCc1ccccc1 (stereo unspecified)	0%	1.5µM*	u	-6%	-6%
Cn1nc(-c2ccc(NCCO)c([N+](=O)[O-])c2)c2ccccc2c1=O	0%	-8%	5.2µM*	2%	11%
COc1ccc(NS(=O)(=O)c2cc(C(=O)N3CCC3)ccc2C)cc1	3%	u	-30%	x	-7%
CCOC(=O)c1c(C)[nH]c(C)c1C(=O)COC(=O)c1ccc(Cl)c(S(=O)(=O)NCc2ccccc2)c1	8%	x	u	9%	-7%
COc1ccc(Cn2c(CCC(=O)Nc3ccc(C)cc3)nc3cccnc32)cc1	-4%	x	10µM*	10%	12%
Cc1ccc(C(=O)Nc2ccccc2C(=O)Nc2ccccn2)cc1Cl	-10%	43%	u	6%	4%
O=C(O)c1ccc2c3c(cccc13)C(=O)N(c1cccc3ccccc13)C2=O	1%	-3%	47%	1%	16%
O=C(CCNS(=O)(=O)c1ccccc1)N1CCOCC1	u	6%	8%	1%	1%
Cc1nn(CC(=O)NCCCN2CCC(Cc3ccccc3)CC2)c(=O)c2cc(-c3ccccc3)nn12	26%	u	4.1µM*	8%	5%
Cc1ccccc1C(=O)OCn1nnc2ccccc2c1=O	u	-1%	8.3µM*	-10%	5%

Compound activity (PubChem BioAssay)
